# PubChem BioAssay (NCI)
# This is part of a sample that, as a whole, favours compounds with a hit. Of some 83,000 tested, about 20% had one in any assay.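 For each line, cells grew in 96-well plates with the test compound present at a single concentration for 48 hours.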 A number with no mark means an inactive call. Activity calls are given as the source filed them. How the source made its calls: active means growth percent below 10; inactive means the rest.
# System: MDA-MB-468 breast
# Assay: NCI-60 one-dose screen, 48 h (100 = growth as untreated, 0 = no growth, -100 = all killed)
# Settings: 10 µM unless noted
row,SMILES,growth
1,Fc1cc2c(cc1Cl)N(c1ncnc3ccc(-c4ccc5n[nH]nc5c4)cc13)CC2,40.2%
2,CC(O)c1cccc(/C(N)=N/C(N)=N/c2nc3ccccc3s2)c1 (stereo not given),103%
3,O=S(=O)(c1ccccc1)n1ccc(-c2ccc3c(c2)CCO3)n1,42.4%
4,O=S(=O)(Oc1ccc(Br)cc1)c1ccc(Cl)cc1,105%
5,N=C(N)c1ccc(-c2ccc(-c3cccs3)s2)nc1,-51% (active)
6,O=C1NC2(Nc3ccccc31)C(=O)Nc1c(Cl)cc(Cl)cc12 (stereo not given),112%
7,Cc1nc2ccccc2c(/C=C/c2ccc(Cl)cc2)c1C(=O)/C=C/c1ccc(Cl)cc1,-50.9% (active)
8,Cn1cc(-c2csc(-c3cn(C)c4ncccc34)n2)c2cc(F)cnc21,-10.1% (active)
9,CN1CCN(c2cnc(C(=O)Nc3cc(F)cc4cccnc34)cn2)CC1,9.54% (active)
10,Cc1[nH]n(C(=O)c2ccncc2)c(=O)c1N=Nc1ccc(S(=O)(=O)Nc2ccncn2)cc1,103%
11,NS(=O)(=O)c1ccc(-n2cc(CN3CCNCC3)nn2)cc1,-22.4% (active)
12,O=C1c2ccccc2C2(c3ccc(O)cc3)c3ccccc3Oc3cccc1c32 (stereo not given),-8.79% (active)
13,COc1cc2c3c(c(=O)oc2cc1OS(=O)(=O)c1ccc(C(F)(F)F)cc1)CCCCC3,67%
14,COc1cccc(/C=C2\COc3ccc(-c4ccccc4)cc3C2=O)c1,7.82% (active)
15,CC(=O)[C@@H]1CC[C@]2(C(N)=O)CC[C@]3(C)[C@H](CC[C@@H]4[C@@]5(C)CCC(=O)C(C)(C)[C@@H]5CC[C@]43C)[C@@H]12,98.5%
